This assay in a line: qHTS Assay for Lipid Storage Modulators (AID 1519). On activity change, negative = inhibition: on the % scale 0 is the no-effect control and ±100 the full control effect. As to conditions: Drosophila S3 cells, BODIPY lipid droplet/cell ratio, laser cytometry, cells loaded with oleic acid. An excerpt:
NIH Molecular Libraries Probe Production Centers Network [MLPCN]
NIH Chemical Genomics Center [NCGC]
Assay Submitter (PI): Beller, Mathias; Max-Planck-Institut fur Biophysikalische Chemie
NCGC Assay Overview: Storing lipids as a reservoir for energy or the anabolism of elementary metabolites is a common feature of probably all cells and is conserved from bacteria to humans. The universal cellular lipid storage organelle is the so-called lipid storage droplet (LD). Although ubiquitous, LDs share a simple structure composed of a hydrophobic core that harbors the storage lipids, which is shielded by a droplet-specific phospholipid monolayer to which proteins are attached. The current model of LD biogenesis involves an incorporation of the lipid core into the membrane leaflets of the endoplasmic reticulum (ER) followed by a subsequent budding-like maturation of a LD, which ultimately pinches off. Once released, LD volume can increase by localized lipogenesis or fusion of existing droplets. Storage lipids are re-mobilized enzymatically by lipase activity. Lipase regulation in the adipocyte is heavily studied and involves multiple components including catecholamine signaling, the LD-associated proteins Perilipin and comparative gene identification-58 (CGI-58) and at least two lipases named hormone sensitive lipase (HSL) and adipocyte triglyceride lipase (ATGL). LD regulation outside of the adipocyte is poorly understood and only few components are known. However, there is an urgent need to learn more about ectopic fat depots as mislocalized storage of lipids, for example in the liver or muscle, is an eminent health problem associated with insulin resistance or the metabolic syndrome. We developed a laser-scanning cytometer assay to enable 1,536-well screening and combined the results of the small molecules screen with an RNAi database based on lipid storage.
NCGC Assay Protocol Summary:
We dispensed 4 uL of cells at 1.25 x 10^6 cells/mL into LoBase Aurora COC 1,536-well plates (black walled, clear bottom) with a bottle-valve solenoid-based dispenser (Aurora) to obtain 5,000 cells/well. Triacsin C (Sigma-Aldrich T-4540), an inhibitor of long-chain fatty acyl CoA synthetase that blocks synthesis of triglycerides, was used as a positive control for lipid under-storage. A total of 23 nL of compound solution of different concentrations were transferred to the assay plates using a Kalypsys pin tool equipped with a 1,536-pin array containing 10-nL slotted pins (FP1S10, 0.457-mm diameter, 50.8 mm long; V&P Scientific). One microliter of oleic acid (400 uM) was added, and the plate was lidded with stainless steel rubber gasket lined lids containing pinholes. […] Fluorescence was detected by excitation of the fluorophores with a 488-nm laser on an Acumen Explorer (TTP Lab Tech). The total intensity in channel 1 (500-530 nm) reflected lipid droplet accumulation. […] The ratio of the total intensity in PMT channel 1 over total intensity of channel 3 was also calculated. Percent activity was computed relative to an internal control (100% inhibited lipid droplet deposition due to the presence of 20 uM Triacsin C), which was added to 32 wells/plate.
(qHTS replaces the single test concentration by a dilution series.)

[1] abbreviates: measured here: cell count channel max response.
The mark [2] stands for this setting: measured here: lipid channel max response.

The structures appear in SMILES notation. Values joined by “and” are separate entries in the source; they are usually repeats but may differ in a detail not shown here. Equal entries are not always repeated. Results filed as inconclusive are left out. Active and inactive are the calls of the source. The call rests on the fitted dose curve.

Data on 14 compounds can be found in PubChem BioAssay (NCATS).

With `O=c1cccc2n1CC1CNC[C@H]2C1`, the activity change, negative = inhibition (at 25.7 µM (top of the series)) is -2.83% (inactive). In addition, the max response under setting [1] was -1.29% and the max response under setting [2] is -2.58%.

Turning to `CCCCc1ccc(C(=O)O)nc1`, the activity change, negative = inhibition is, setting by setting: (at 25.7 µM (top of the series)) -2.75% (inactive); (at 57.5 µM (top of the series)) 1.57% (inactive). The max response is, setting by setting: under setting [1], 0.85% and 4.91%; under setting [2], -1.53% and 6.42%.

As to `C[C@@H]1O[C@H](C[N+](C)(C)C)C[C@H]1O`, the activity change, negative = inhibition (at 57.5 µM (top of the series)) is -2.01% (inactive). Further, the max response runs as follows: under setting [1], 40.6%; under setting [2], 38%.

Regarding `NC(N)=NOCCC(N)C(=O)O` (stereo not drawn), the activity change, negative = inhibition (at 57.5 µM (top of the series)) was 1.36% (inactive) and 1.85% (inactive). The max response runs as follows: under setting [1], 3.95% and -21.7%; under setting [2], 4.87% and -17.2%.

`CC(=O)[C@H]1CCC2C3CC[C@H]4C[C@H](O)CC[C@]4(C)C3CC[C@@]21C` (stereo partly drawn): the activity change, negative = inhibition (at 57.5 µM (top of the series)) is 2.34% (inactive). The max response was -20.4% under setting [1] and -15.9% under setting [2].

Consider `COc1ccc(C(c2ccc(OC)cc2)C(Cl)(Cl)Cl)cc1`, for which the activity change, negative = inhibition (at 57.5 µM (top of the series)) was 6.03% (inactive). Also, the max response is, setting by setting: under setting [1], 12.8%; under setting [2], 30.2%.

`C[C@]12N[C@H](Cc3ccccc31)c1ccccc12`: the activity change, negative = inhibition (at 57.5 µM (top of the series)) was -1.18% (inactive). For the same compound, the max response was found to be 51.7% under setting [1] and 40.7% under setting [2].

In the case of `C#CC1(O)CCC2C3CCC4=CC(=O)CCC4(C)C3CCC21C` (stereo not drawn), under “at 57.5 µM (top of the series)”, the activity change, negative = inhibition was 2.45% (inactive). In addition, the max response runs as follows: under setting [1], 10.4%; under setting [2], 15.6%.

As to `NCCc1c[nH]c2ccccc12`, where the note is “at 57.5 µM (top of the series)”, the activity change, negative = inhibition was 5.62% (inactive). Also, the max response under setting [1] is 8.58% and the max response under setting [2] was determined as 17.6%.

`NC1CCc2cc(O)c(O)cc2C1` (stereo not drawn): the activity change, negative = inhibition (at 57.5 µM (top of the series)) was -0.984% (inactive). Further, the max response under setting [1] is -18.2% and the max response under setting [2] is -19.2%.

Regarding `CCC(=O)OC1CCC2C3CCC4=CC(=O)CC[C@@]4(C)C3CC[C@]12C` (stereo partly drawn), under “at 57.5 µM (top of the series)”, the activity change, negative = inhibition was 11.4% (inactive). Further, the max response is, setting by setting: under setting [1], 4.67%; under setting [2], 18.5%.

As to `S=C(NC1CCCCC1)N1CCC(c2cnc[nH]2)CC1`, under “at 57.5 µM (top of the series)”, the activity change, negative = inhibition was 0.457% (inactive). Moreover, the max response turned out to be 8.5% under setting [1] and 6.88% under setting [2].

As to `CN1C2CCC1CC(OC(=O)c1cc(Cl)cc(Cl)c1)C2` (stereo not drawn), under “at 57.5 µM (top of the series)”, the activity change, negative = inhibition was -1.85% (inactive). Further, the max response is, setting by setting: under setting [1], -22.1%; under setting [2], -22.4%.

Consider `Cc1cc(O)ccc1Cl`, for which the activity change, negative = inhibition (at 57.5 µM (top of the series)) was 8.09% (inactive). Moreover, the max response reads like this: under setting [1], -7.09%; under setting [2], 5.53%.
